About 83,000 compounds went through this panel and 20% of them were active in at least one assay; those are over-represented in the sample as a whole.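 For each line, cells grew in 96-well plates with the test compound present at a single concentration for 48 hours.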 The source made the active and inactive calls. How the source made its calls: active means growth percent below 10; inactive means the rest.
What follows are molecules tested on HL-60(TB) leukemia (assay: NCI-60 one-dose screen, 48 h (100 = growth as untreated, 0 = no growth, -100 = all killed)). Details: 10 µM unless noted.
With `O=C(N/N=C/c1c[nH]c2ccccc12)Nc1ccc(F)c(Cl)c1` the growth was 15.9% (inactive).
`COc1ccc(NC(=O)CSc2nnc(-c3ccc(-c4nc5ccccc5[nH]4)cc3)o2)cc1` was tested, and the growth was 43.5% (inactive).
With `CCOC(=O)C1=C(N)N(c2ccccc2)C2=C(C(=O)CC(C)(C)C2)C1c1cccc(Cl)c1Cl` (centres undefined) the growth was 46.2% (inactive).
`O=c1[nH]c2ccccc2cc1CSc1ccccc1Nc1nccc(-c2ccc3c(c2)OCO3)n1` was tested, and the growth was 98% (inactive).
In the case of `CN1CCc2c(sc3ncnc(N/N=C/c4cn(-c5ccccc5)nc4-c4ccc(Cl)cc4)c23)C1`, the growth is reported as -12.4% (active).
`Cc1cc(=O)oc2cc(OCCCCOc3ccc(/C=C/C(=O)Nc4ccc(F)c(Cl)c4)cc3)ccc12` was tested, and the growth was 97.6% (inactive).
In the case of `COc1ccc(Cn2cc(C#N)c(N)c2C(C)=O)c(OC)c1`, the growth is reported as 99% (inactive).
For `O=C1Nc2cc(-c3ccc(NS(=O)(=O)c4ccc(C(F)(F)F)cc4)cc3)ccc2/C1=C/c1ccc[nH]1`, the growth was 1.77% (active).
In the case of `CC1CCCCN1CCCNC(=O)N/C(N)=N/c1nc2ccccc2s1` (centres undefined), the growth is reported as 19.5% (inactive).
For `CCOP(=O)(OCCCl)c1nc(-c2ccc(C)cc2)oc1NCc1ccccc1` (centres undefined), the growth was 71.9% (inactive).
In the case of `CC12CC[C@@H]3[C@]4(C)COC(c5c(F)cccc5F)O[C@@H]4CC[C@@]3(C)[C@@H]1CC(C1=CCOC1=O)O2` (some centres undefined), the growth is reported as 60.3% (inactive).
With `O=C1/C(=C/c2cnc(-c3ccccc3)s2)SC(=S)N1Cc1ccc2c(c1)OCO2` the growth was 69% (inactive).
`CCOC(=O)C(N=Nc1ccc(S(=O)(=O)N=C(N)N)cc1)C(C)=O` (centres undefined) was tested, and the growth was 96.4% (inactive).
With `COc1ccc2nc(Nc3cccc(NC(=O)c4ccc(CN5CCCN(C)CC5)c(C(F)(F)F)c4)c3)ccc2c1` the growth was -28% (active).
`N#Cc1ccc(C(=O)Nn2c(N)cc3ccccc3c2=O)cc1` was tested, and the growth was 98.5% (inactive).
With `CN1CCc2c(sc3ncnc(N/N=C/c4ccc(Cl)cc4Cl)c23)C1` the growth was -49.9% (active).
For `COc1cc2c(c(OC)c1OC)C(=O)CC(c1cccc(NC(=O)[C@@H](N)CC(C)C)c1)O2` (some centres undefined), the growth was 96.6% (inactive).
In the case of `C=C1CCC2C3(C)COC(c4cccc(F)c4)OC3CCC2(C)C1CC(O)C1=CCOC1=O` (centres undefined), the growth is reported as 66.7% (inactive).
For `O=C(N/N=C/c1c[nH]c2ccccc12)Nc1ccccc1Cl`, the growth was 0.912% (active).
In the case of `CC(=O)OC[C@@]1(C)C2CC[C@]3(C)C(CC=C4C5CC(C)(C)CC[C@]5(C(=O)Nc5ccc(C)cc5)CC[C@]43C)[C@@]2(C)C[C@@H](OC(C)=O)[C@@H]1OC(C)=O` (some centres undefined), the growth is reported as 31.6% (inactive).
In the case of `O=C(NNC(=O)c1ccc(OCc2nc3ccc(Cl)cc3[nH]2)cc1)Nc1ccc(Cl)c(C(F)(F)F)c1`, the growth is reported as 74.8% (inactive).
In the case of `O=C1c2c(c3c4cc(F)ccc4oc3c3[nH]c4ccc(Br)cc4c23)C(=O)N1O`, the growth is reported as 16.9% (inactive).
For `O=C(/C=C/c1ccc(-c2ccccc2)cc1)c1nc2ccccc2n1Cc1ccc(Br)cc1`, the growth was 35.3% (inactive).
For `Cc1nc(Nc2ccccn2)sc1C(=O)CC(SCC(=O)Nc1ccc(Cl)cc1)c1ccccc1F` (centres undefined), the growth was 14% (inactive).
In the case of `Cc1ccc(S(=O)(=O)N(CCn2ccnc2[N+](=O)[O-])CCn2ccnc2[N+](=O)[O-])cc1`, the growth is reported as 94.6% (inactive).
For `COc1ccc(NC(=O)NN2C(=O)c3ccccc3N(C)C2c2ccc(OC)cc2)cc1` (centres undefined), the growth was 101% (inactive).
For `Brc1ccc(-c2n(Cc3ccc4ccccc4c3)c(-c3ccccc3)c(-c3ccccc3)[n+]2Cc2ccc3ccccc3c2)cc1`, the growth was -5.57% (active).
For `COc1cc2oc(-c3cccc(C(=O)Nc4ccc(Cl)cc4)c3)cc(=O)c2c(OCCNC(=O)[C@H](CO)NC(=O)OC(C)(C)C)c1OC`, the growth was -32.5% (active).
For `Cc1cccc(NCC(=O)N2CCN(c3ncnc4c3cnn4-c3ccccc3)CC2)c1`, the growth was 60.2% (inactive).

Reference: PubChem BioAssay (NCI)
